Screening data from PubChem BioAssay.
Rab9 promoter act – Rab9 promoter activation; Huh7 Rab9 promoter-luciferase reporter, luminescence, 24 h; Potency, µM (highest dose often 9.22 µM), inactives show top-dose activation, negative = inhibition, actives largely listed as activators; 320,000 compounds, 2.8% hits; AID 485297; further: % of control where 0% means no effect; nearly all actives have a fitted effect of over 60% in size
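Cells were plated at 1500 per well in reduced-serum medium with 10% FBS and left 2 h. Compound in DMSO was then added for 24 h at 37 °C. Reporter signal was read by luminescence after 10 min with luciferase detection reagent.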
FLuc counter – counter-screen for miR-21 project: firefly luciferase inhibitors or activators; P08659; purified FLuc, Km substrates, luminescence inhibition; Potency, µM (series often up to 57.5 µM), inactives show at the highest dose activity change, negative = inhibition, usual class: inhibitors; 360,000 compounds, 6.9% hits; AID 588342;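 further: plate controls were vehicle for no effect and reference inhibitor for full effect; nearly all actives have a fitted effect of over 55% in size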
Target sequence (P08659 whole entry, looked up): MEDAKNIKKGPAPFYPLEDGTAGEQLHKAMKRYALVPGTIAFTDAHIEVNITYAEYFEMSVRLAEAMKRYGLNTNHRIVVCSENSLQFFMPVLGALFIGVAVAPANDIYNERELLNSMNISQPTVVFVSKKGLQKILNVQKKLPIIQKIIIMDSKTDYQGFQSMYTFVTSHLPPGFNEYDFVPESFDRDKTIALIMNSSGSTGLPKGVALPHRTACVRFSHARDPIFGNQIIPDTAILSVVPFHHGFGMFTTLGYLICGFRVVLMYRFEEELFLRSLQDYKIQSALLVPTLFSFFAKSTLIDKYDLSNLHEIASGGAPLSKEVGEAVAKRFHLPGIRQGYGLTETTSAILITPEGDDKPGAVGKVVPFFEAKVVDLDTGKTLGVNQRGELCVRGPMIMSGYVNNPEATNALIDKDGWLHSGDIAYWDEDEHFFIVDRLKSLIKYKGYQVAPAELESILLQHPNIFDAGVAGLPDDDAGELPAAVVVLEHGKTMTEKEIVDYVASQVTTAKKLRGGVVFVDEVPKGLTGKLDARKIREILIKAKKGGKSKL
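Purified P. pyralis luciferase, 10 nM final, with Km-level 10 uM D-luciferin and 10 uM ATP in 50 mM Tris acetate pH 7.5, 10 mM Mg acetate, 0.01% Tween-20, 0.05% BSA; 6-point qHTS titration about 60 µM downward; luminescence read.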
SMN2 splice enh – increases expression of the SMN2 splice variant. HEK293 SMN2-luciferase splicing reporter, luminescence, 30-36 h. Potency, µM (highest dose often 46.1 µM), for inactives: top-dose activity change, positive = activation, most hits filed as activators. 210,000 compounds, 2.8% hits; further: % of control where 0% means no effect; nearly all actives have a fitted effect of over 55% in size
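qHTS luciferase splicing reporter: luminescence rises when SMN2 exon 7 is included in transfected HEK293 cells. Compound exposure lasted 30-36 h at 37C, with 4.5 mM final sodium butyrate as control, followed by a ONE-Glo read.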
NPC1 promoter act – activators of NPC1 promoter; 320,000 compounds, 2.4% hits; Huh7 NPC1 promoter luciferase reporter, 24 h; AID 485313; Potency, µM (highest dose often 9.22 µM), for the others: at the top dose activation, actives largely listed as activators; further: % of control where 0% means no effect; nearly all actives have a fitted effect of over 60% in size
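Stable NPC1-promoter luciferase Huh7 line; cpd (DMSO) 24 h, 37 °C, 5% CO2; Amplite luciferase reagent 10 min RT; luminescence readout. qHTS format.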
ELG1 genotoxic – genotoxicity induction in ELG1-luciferase HEK293T cells | Potency, µM (series often up to 46 µM), for the others: top-dose activity change, positive = activation, usual class: activators | 330,000 compounds, 1.3% hits | HEK293T ELG1-luciferase reporter, luminescence, 16 h; further: % of control where 0% means no effect; nearly all actives have a fitted effect of over 60% in size
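HEK293T cells expressing luciferase-tagged ELG1 were treated with compound or DMSO for 16 hr at 37°C. Luciferase activity was then read after 30 min with ONE-Glo at room temperature; rising signal flags genetic stress.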
Active calls of the source: *; ? = inconclusive; . = not tested or not shown; [ ] = dose if it differs, or a comment. Shown are actives, neighbours in structure and some others; about 7.5% of the full set was active somewhere. The call rests on the fitted dose curve; in most records, active means well fitted curve in the direction sought with a large enough effect; inconclusive means small, poorly fitted or top-dose-only effect, or another doubt; inactive means no such curve, though single readings can be large; an effect the other way counts as inactive or inconclusive. Potency means the concentration at half of the fitted maximal effect.

SMILES	Rab9 promoter act	FLuc counter	SMN2 splice enh	NPC1 promoter act	ELG1 genotoxic
COc1ccccc1C(=O)NCC(=O)N1CC=C(c2ccccc2)CC1	-9%	?	.	-4%	-1%
COCCn1c(-c2ccccc2)nc2oc3ccccc3c(=O)c2c1=O	4%	3%	-2%	-4%	-1%
Cc1ccc(-n2cc(CN3CCNC(=O)CC3)c(-c3ccc(F)cc3)n2)cc1	0%	?	.	-5%	-1%
CN1/C(=C\C=O)C(C)(C)c2ccccc21	-6%	-1%	0%	-6%	-2%
Cc1ccc(-n2nc(C)c3c(C(F)(F)F)cc(-c4cccnc4)nc32)cc1C	.	0%	7%	.	.
COc1cccc2cc(C(=O)Nc3cccc(C)n3)c(=O)oc12	?	0.21µM*	-8%	22%	2.3µM*
O=C(N/N=C/c1ccc(Br)o1)c1ccc2c(c1)OCCO2	3.2µM*	6µM*	11µM*	3.2µM*	?
COc1cc(C=O)ccc1OCc1cccc(Br)c1	-6%	7.6µM*	14µM*	-3%	?
C#CCOC(=O)Nc1cccn(Cc2c(Cl)cccc2Cl)c1=O	-6%	17µM*	8%	-21%	-3%
Cc1ccc(/C=C/C(=O)c2ccc(C)cc2)cc1	23%	1.3µM*	-1%	10%	?
CCOC(=O)C1CCCN(C(=O)c2cc(Nc3ccc(OC)cc3)nc3ccccc23)C1 (configuration not stated)	.	15µM*	-5%	.	.
N#CCc1ccc(NS(=O)(=O)c2ccc(C3CCCCC3)cc2)cc1	-10%	5%	-67%	-4%	0%
c1csc(-c2nc(-c3ccc(-c4ccon4)s3)no2)c1	0.35µM*	0.6µM*	.	0.56µM*	2.3µM*
CCN(C(=O)Cn1nc2c3cc(F)ccc3n(Cc3cccc(C)c3)cc-2c1=O)c1cccc(C)c1	.	-4%	.	.	.
O=C(Nc1nc2ccc(F)cc2s1)c1ccc(N2CCCC2=O)cc1	0.32µM*	-18%	.	0.4µM*	0.46µM*
COc1cccc(-c2nc3ccc(O)cc3c(=O)o2)c1	2%	4.8µM*	-10%	-3%	1%
Cc1nc2cc(NC(=O)Nc3ccc(N4CCOCC4)cc3)ccc2n1C	-9%	1%	2%	2%	3%
CCNc1nc(N)nc(-c2cc(Cl)ccc2O)n1	1.3µM*	1.7µM*	11µM*	4µM*	?
Cc1cccc(/C=N/n2c(C)nnc2C)c1	3%	3%	1%	-2%	3%
O=C(N/N=C/c1ccc[nH]1)c1cc2ccccc2cc1O	9%	6.7µM*	.	9%	25%
COc1ccc(OCc2cc(C(=O)N(C)C3CCOCC3)no2)c2ccccc12	?	15µM*	.	?	12%
Cc1ccccc1-n1c(C)cc(/C=N/NC(=O)c2ccncc2)c1C	15%	3.8µM*	4%	21%	8%
Cc1cc(C=C2C(=O)c3ccccc3C2=O)c(C)n1-c1ccccc1	4%	0.12µM*	-71%	8%	?
CC(C)(C)c1cc(=O)n(-c2ccccc2)[nH]1	8%	0%	9%	2%	-2%
Cc1cc(/C=N/n2cnnc2)c(C)n1-c1ccccc1	-1%	?	22%	4%	7%
SMILES	Rab9 promoter act	FLuc counter	SMN2 splice enh	NPC1 promoter act	ELG1 genotoxic
NNC(=O)c1cnn(-c2ccccc2)c1-n1cccc1	-9%	4%	-52%	0%	5%
CCOC(=O)c1c(NC(=O)CSc2cn(CCNC(=O)c3c(F)cccc3F)c3ccccc23)sc2c1CCC2	.	3%	-5%	.	.
CC(=O)Nc1ccc(-c2csc(-c3cccnc3)n2)cc1	?	7.6µM*	.	2.8µM*	6.5µM*
COCCCn1c(SCC(=O)Nc2ccccc2OC)nc2c(sc3ccccc32)c1=O	.	-1%	.	.	.
CC(=O)Nc1cnc(NC(=O)c2cccc(F)c2)cc1C	2.8µM*	30µM*	11µM*	1.6µM*	15µM*
O=C(CC(=O)c1ccccc1)Nc1ccc2c(c1)OCCO2	1.4µM*	6.7µM*	13µM*	2.5µM*	?
O=C(NCC(c1ccco1)N1CCN(c2ccccc2)CC1)c1ccc2c(c1)OCO2 (configuration not stated)	2%	-2%	-3%	-10%	-12%
CN1CCN(CC(=O)Nc2nc(-c3ccccc3)cs2)CC1	-2%	-18%	-2%	-4%	2%
COc1ccc(-n2cc(CNCc3cnc4ccccn34)c(-c3cccc(F)c3)n2)cc1	1%	8.5µM*	.	5%	-14%
COc1ccc(NC(=O)COc2ccc(Br)cc2)c(OC)c1	-1%	-17%	.	18%	7%
Cc1ccccc1CNc1nc(N(C)C)nc2c1cnn2C	.	4%	.	.	.
Cc1ccc(C(=O)N2CCN(c3ccc(F)cc3)CC2)cc1NC(=O)c1nsc2ccccc12	.	-4%	.	.	.
Cc1ccc(NC(=O)c2cc3ccccc3o2)cc1Cl	3.2µM*	3.4µM*	.	4µM*	?
O=C(Nc1ccc(OCc2ccccc2)cc1)Nc1ccccc1C(=O)NCCCN1CCOCC1	5%	19µM*	.	1%	6%
Cc1ccc(C(=O)O/N=C(\N)c2nonc2N)cc1	11%	0.48µM*	18%	3%	?
COc1ccc(OC)c(C(=O)COC(=O)c2c(OC)cccc2OC)c1	4%	3%	-15%	-4%	2%
Cc1ccc(O)c(NC(=O)c2ccc3c(c2)C(=O)N(CC(C)C)C3=O)c1	?	2.4µM*	.	2.8µM*	?
Cc1ccc(C)c(Cn2nc(C)n3c(cc4cc(C)ccc43)c2=O)c1	.	-5%	0%	.	.
CSc1ccccc1OCc1cc(C(=O)N(C)Cc2nonc2C)no1	2µM*	13µM*	.	2.2µM*	?
CCOc1ccccc1NC(=O)Nc1ccccc1OCc1cc(=O)n2ccccc2n1	.	-5%	.	.	.
O=C(NCCNC(=O)c1ccccc1)c1ccccc1	2%	0%	.	-2%	3%
O=C(O)CN(CCN(CC(=O)O)CC(=O)O)CC(=O)O.[Mn]	.	.	-14%[9.22 µM]	.	.
CC(C)CCNC(=O)c1ccc(NC(=O)C2=CSCCO2)cc1	?	?	.	27%	?
Nc1[nH]c(=O)nc2c1ncn2[C@H]1O[C@@H](CO)[C@@H](O)[C@@H]1O	.	.	-2%[9.22 µM]	.	.
CCCCn1c(N)c(N(CC)C(=O)c2cnc(C)cn2)c(=O)[nH]c1=O	-5%	2%	.	0%	0%
Cc1nc2ccccc2n1S(=O)(=O)c1ccc(Br)cc1	-5%	1%	-20%	0%	-2%
Cc1ccc(NC(=O)Nc2cccc(Cl)c2)c(C(=O)O)c1	-5%	12µM*	-7%	18%	8%
CCOc1cccc2cc(C(=O)NCc3ccc(C)cc3)c(=N)oc12	-3%	15µM*	.	-5%	3%
CCc1ccc2[nH]c(C(=O)Nc3ccc4c(c3)OCO4)cc2c1	26%	2.7µM*	.	?	14%
